Test results as given in PubChem BioAssay (NCI).
This is part of a sample that, as a whole, favours compounds with a hit. Of some 83,000 tested, about 20% had one in any assay.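 Step 1: grow cells in 96-well plates. Step 2: add test compound at a single concentration. Step 3: incubate 48 h. Step 4: record percent growth.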 A number with no mark means an inactive call. Active and inactive are the calls of the source. The calls were made as follows: active = growth percent below 10; inactive = the rest.

Assays:
Experiment in all cases: NCI-60 one-dose screen, 48 h (100 = growth as untreated, 0 = no growth, -100 = all killed)
Conditions in all cases: 10 µM unless noted
T-47D breast = tested on: T-47D breast
BT-549 breast = tested on: BT-549 breast
MDA-MB-435 melanoma = tested on: MDA-MB-435 melanoma
SW-620 colon = tested on: SW-620 colon
MCF7 breast = tested on: MCF7 breast
HCT-116 colon = tested on: HCT-116 colon
HCC-2998 colon = tested on: HCC-2998 colon
KM12 colon = tested on: KM12 colon

| SMILES | growth (T-47D breast) | growth (BT-549 breast) | growth (MDA-MB-435 melanoma) | growth (SW-620 colon) | growth (MCF7 breast) | growth (HCT-116 colon) | growth (HCC-2998 colon) | growth (KM12 colon) |
| --- | --- | --- | --- | --- | --- | --- | --- | --- |
| COc1ccc(C(=O)c2sc3nc4c(cc3c2N)CCCC4)cc1OC | 15.5% | 24.1% | -9.21% (active) | 34.6% | 27.1% | 19.4% | 109% | 26.9% |
| CC(=O)C1=C(O)C=C2Oc3c(C(=O)/C=C/c4ccccc4)c(O)c(C)c(O)c3[C@]2(C)C1=O | 47.1% | 49.6% | 46.3% | 49.9% | 44.1% | 30.9% | 32.6% | 33.6% |
| Brc1cccc(-c2cc(-c3ccc4c(c3)OCCO4)[nH]n2)c1 | 29% [25 µM] | 41.7% [25 µM] | -40.2% [25 µM] (active) | 28.7% [25 µM] | 10.6% [25 µM] | 21% [25 µM] | 44.6% [25 µM] | 22.9% [25 µM] |
| CCOC(=O)c1cnc2ccc(Br)cc2c1Nc1cccc(S(=O)(=O)NC)c1 | 86% | 101% | 105% | 91.9% | 91.3% | 84.7% | 97% | 98.7% |
| CN1CCN(Cc2ccc(NC(=O)c3[nH]ncc3Nc3ncnc4sccc34)cc2)CC1 | 27.7% | -5.78% (active) | 25.8% | 6.8% (active) | 9.47% (active) | 6.91% (active) | -1.02% (active) | 5.21% (active) |
| Cc1ccc(Nc2c(C(N)=O)cnc3ccc(-c4csc(N)n4)cc23)cc1 | 96.7% | 96.4% | 102% | 97% | 92.4% | 93.5% | 100% | 95.6% |
| O=C1Nc2ccccc2/C1=C/C(=N/c1nnc(-c2ccccc2)s1)c1ccccc1 | 73.7% | 66.4% | 51.6% | -5.52% (active) | 36.9% | -51.9% (active) | 104% | 87.7% |
| O=c1c2cccc3c(Nc4ccccn4)ccc(c32)c2nc3ccccc3n12 | 46.6% | 87.4% | 99.4% | 77.1% | 28.7% | 65% | 68.5% | 74.8% |
| COc1ccc(-c2nn(-c3ccccc3)cc2/C=C2\SC(=O)NC2=O)cc1 | 85.9% | 101% | 108% | 107% | 85.2% | 95.1% | 109% | 98.1% |
| CC[n+]1ccc2c(c1)C(=O)c1nccc3c1c-2nc1ccccc13 | 8.59% (active) | -82.7% (active) | 4.27% (active) | 5.32% (active) | -6.21% (active) | -27.8% (active) | -21% (active) | 8.87% (active) |
| COCCOc1ccc(-c2nc3ccc(-c4nc5ccc(N6CCN(C)CC6)cc5[nH]4)cc3[nH]2)cc1 | 2.28% (active) | -30.5% (active) | -43.6% (active) | 4.55% (active) | 17.7% | -57.6% (active) | -52.7% (active) | 46.2% |
| COc1ccc(/C(=C/c2ccc3ccccc3c2)c2nn[nH]n2)cc1OC | 36.1% | 40.3% | -41% (active) | 29.2% | 52.3% | 17.7% | 55.4% | 24.5% |
| Cn1c(=O)c2[nH]c(C(O)C(O)C(O)C(O)CO)nc2n(C)c1=O (centres undefined) | 90.8% | 108% | 108% | 102% | 97.9% | 106% | 103% | 101% |
| O=c1c2cccc3c(Nc4c(F)cccc4F)ccc(c32)c2nc3ccccc3n12 | 52.7% | 98.7% | 111% | 102% | 20.4% | 98.4% | 72.7% | 78.9% |
| CCN(C(=O)CN1CCN(c2cc3c(cc2F)c(=O)c(C(=O)O)cn3C2CC2)CC1)c1nc(-c2ccc(OC)cc2)cs1 | 78.7% | 73.1% | 53.2% | 49% | 73.9% | 40% | 85.4% | 52.9% |
| COc1cccc(/C=C\C(=O)c2ccccc2)c1 | 56.5% | 97.4% | 72.9% | 15% | 11.5% | 16.2% | 104% | 8.52% (active) |
| C/C(=C(/c1ccc(O)cc1)c1ccc(Cl)cc1)c1ccccc1 | -13.5% (active) | -78.9% (active) | -93.1% (active) | -71.4% (active) | -63.3% (active) | -69.4% (active) | -74.9% (active) | -86.2% (active) |
| O=C(CN1CCN(c2cc3c(cc2F)c(=O)c(C(=O)N/N=C/c2ccccc2)cn3C2CC2)CC1)N/N=C\c1ccccc1 | 92% | 65.2% | 78.6% | 87.8% | 53.2% | 70.7% | 91% | 71.1% |
| COc1ccc(-c2c(C)noc2-c2ccc(O)cc2O)cc1 | 86.9% | 112% | 87.1% | 69.5% | 67.6% | 77.9% | 111% | 64.4% |
| CC(C)CC(CC1=CCC2CC1C2(C)C)C1=C(O)C(C)(C)C(=O)C(C)(C)C1=O (centres undefined) | 4.63% (active) | -6.03% (active) | 11% | 14.2% | 7.94% (active) | 6.3% (active) | 17.6% | 9.6% (active) |
| COc1ccc(S(=O)(=O)NCCNc2nccc(-c3c(-c4cccc([N+](=O)[O-])c4)nc4sccn34)n2)cc1 | 44.4% | 72.1% | 77.9% | 128% | 61.3% | 90% | 128% | 44.8% |
| Oc1c(Cl)cc(Cl)cc1CNc1nccnn1 | 105% | 105% | 99.3% | 102% | 99.2% | 98.1% | 98.6% | 93.1% |
| Cc1ccc(N)cc1F | 184% | 116% | 100% | 107% | 94.2% | 86.8% | 106% | 99.7% |
| COc1ncc(-c2ccc3ncnc(Nc4cccc(Cl)c4)c3c2)cc1NS(C)(=O)=O | -6.68% (active) | 25.3% | 41.9% | 50.2% | 7.7% (active) | 47% | 56.8% | 55.3% |
| Cn1c2ccccc2c2c3c(c4c5ccccc5n(CCCCCC#N)c4c21)C(=O)N(O)C3=O | 17.4% | 18.5% | 20.9% | 14% | 7.79% (active) | -19.4% (active) | 25.3% | 16.6% |
| O=C(NC(Cc1ccccc1)C(=O)CCl)OCc1ccccc1 (centres undefined) | 70.7% | 41.4% | 16.1% | 48.4% | 29% | 45.9% | 97.1% | 89.1% |
| COc1cc(C2CC(=O)Nc3c2c(C)nn3-c2nc3ccccc3[nH]2)cc(OC)c1OC (centres undefined) | 103% | 113% | 103% | 97.4% | 88.1% | 107% | 93.7% | 123% |
| CC1CN(Cc2ccco2)C(=S)N(c2ccccc2)C1=O (centres undefined) | 83.1% | 94.6% | 100% | 102% | 102% | 88.9% | 113% | 99.9% |
